Source: PubChem
Lassa entry inh: blocks Lassa virus binding to or entry into cells; Lassa virus pseudotype entry inhibition, cell reporter; Potency, µM (highest dose often 37.9 µM), for inactives: top-dose activity change, negative = inhibition, usual class: inhibitors; 300,000 tested, 1.2% active; calls by dose curve; tested in HEK293 cells; also: potency is read from the fitted curve at half-maximal effect; nearly all actives have a fitted effect of over 50% in size
HCMV inh: human cytomegalovirus inhibition; 410,000 tested, 4.5% active; AID 1259415; HFF cells, HCMV-luciferase reporter, 72 h; active compounds read low; activity change, negative = inhibition, % at 57.5 µM; in the data active = activity change below about -60%; inconclusive = no clear call, values can overlap the other calls; inactive = above about -39%
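Steps: HFFs plated, 16 h 37C; compounds added; HCMV-luciferase added to MOI 1 PFU/cell; 72 h 37C; OneGlo reagent, 5 min room temperature; luminescence read, normalized to controls.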
VACV Venus inh: vaccinia inhibition (Venus reporter); Vaccinia virus Venus reporter expression, fluorescence; Potency, µM (series often up to 36.5 µM), inactives show at the highest dose activity change, negative = inhibition, hits mostly inhibitors; 330,000 tested, 0.46% active; calls by dose curve; tested in A549 cells; also: potency is read from the fitted curve at half-maximal effect; nearly all actives have a fitted effect of over 30% in size
Marburg entry inh: Marburg virus entry inhibition; Potency, µM (series often up to 37.8 µM), inactives show top-dose activity change, negative = inhibition, hits mostly inhibitors; 300,000 tested, 1.8% active; Marburg virus pseudotyped entry inhibition, cell reporter; calls by dose curve; tested in HEK293 cells; also: potency is read from the fitted curve at half-maximal effect
VACV mCherry inh: inhibitors of vaccinia virus infection (mCherry reporter signal); AID 720579; Potency, µM (highest dose often 36.5 µM), inactives show top-dose activity change, negative = inhibition, hits mostly inhibitors; Vaccinia virus mCherry reporter infection, fluorescence; 310,000 tested, 0.63% active; calls by dose curve; tested in A549 cells; also: potency is read from the fitted curve at half-maximal effect; nearly all actives have a fitted effect of over 35% in size
FMDV antiviral: foot and mouth disease virus antiviral activity. 410,000 tested, 1.2% active. FMDV antiviral cell-based qHTS. AID 1159524. Potency, µM (titrated, usually from 57.9 µM), for the others: at the top dose activity change, negative = inhibition, most hits filed as inhibitors; calls by dose curve; tested in HEK293T cells; also: read-out not given here; potency is read from the fitted curve at half-maximal effect; nearly all actives have a fitted effect of over 45% in size
* = called active by the depositor; i = inactive; ? = inconclusive; . = no result shown; [ ] = another dose, or the depositor's remark. A selection: hits, their analogues and other compounds. The true share with any hit is near 6.5%. % is scaled to controls: 0 for no effect and ±100 for the full control effect.

SMILES	Lassa entry inh	HCMV inh	VACV Venus inh	Marburg entry inh	VACV mCherry inh	FMDV antiviral
O=C(CC1(O)C(=O)Nc2ccc(Br)cc21)c1ccccc1 (centres undefined)	.	29	2%	.	-26%	-6%
COc1cc(NC(=O)c2cccs2)c(C(=O)OCC(=O)c2cc(C)n(-c3ccc(F)cc3)c2C)cc1OC	?	-22	-6%	?	-1%	?
NC(=S)N/N=C/c1ccccc1[N+](=O)[O-]	-12%	-37	2.2µM*	-3%[46.1 µM]	2µM*	-4%
CC(=O)N(Cc1ccc2c(c1)OCO2)Cc1cc2ccc(C)cc2nc1-c1cccc(C)c1	.	.	27%	.	-12%	-3%
CCC(C(=O)Nc1ccc2c(c1)OCCO2)n1c(=O)[nH]c2ccccc2c1=O (centres undefined)	22%[46.1 µM]	-73*	-19%	15%[46.1 µM]	-12%	-2%
COc1ccc(NC(=O)/C(C#N)=C/c2c(C)nn(-c3ccc(F)cc3)c2Cl)cc1OC	?	-15	.	?	.	22µM*
CCN(Cc1ccccc1)C(c1ccc(Cl)cc1)c1nnnn1C(C)(C)C (centres undefined)	?	-97*	2%	?	.	?
COc1cc(Cl)c(NC2=CC(=O)C(=O)c3ccccc32)c(OC)c1	.	-97*	.	.	.	?
O=C(CN1C(=O)C2CC=CCC2C1=O)Nc1nc(-c2ccc(F)cc2)cs1 (centres undefined)	.	15	.	.	.	-25%
CC(C)(C)NCC(O)C1=C(Cl)CCCC1 (centres undefined)	.	.	.	15%	.	.
COc1ccc2c(c1)C(n1ccc3ccccc31)C(=O)N2Cc1ccc(C(F)(F)F)cc1 (centres undefined)	.	27	.	.	.	.
COc1cccc(N2CCN(C(=O)C3CCCN(S(=O)(=O)c4ccc(Br)s4)C3)CC2)c1 (centres undefined)	?	-24	-16%	?	-27%	18µM*
CNC(=O)c1c(O)c2cccc3c2n(c1=O)CCC3	?	-98*	-10%	3%	-20%	-10%
C=CCN1C(=O)CSc2ccc(C(=O)NCCC3=CCCCC3)cc21	7.3µM*	-29	.	?	.	?
CC1CCN(S(=O)(=O)c2ccc3nc(Nc4cccc(C(F)(F)F)c4)ccc3c2)CC1	-10%[46.1 µM]	-100*	-3%[7.34 µM]	.	-9%[7.34 µM]	-25%
CC(Oc1ccccc1)C(=O)Nc1cccc(-c2nc3ccccc3[nH]2)c1 (centres undefined)	-27%	28	-15%	?	.	-20%
COc1cccc(/C=C/C(=O)Nc2ccc3nc(N4CCN(C)CC4)cc(C)c3c2)c1OC	?	-106*	-20%	?	-20%	-23%
COc1ccc2c3c([nH]c2c1)[C@@H](CO)N(C(=O)C1CCOCC1)CC31CCN(Cc2nccs2)CC1	.	-5	.	.	.	.
CC(=O)Nc1ccc(NC(=O)C(C)OC(=O)c2c(C)nn(-c3ccccc3)c2Cl)cc1 (centres undefined)	3.5µM*	14	-11%	-9%	2%	-19%
CCOC(=O)C1CCCN(Cc2c(F)cccc2Cl)C1 (centres undefined)	2%	-75*	.	-3%	.	-8%
COc1ccc(C2Sc3ccccc3N(CCN(C)C)C(=O)[C@@H]2OC(C)=O)cc1 (some centres undefined)	.	.	-5%	?	-2%	-5%
Cc1ccc(CN2CCNC(=O)C2CC(=O)N2CCN(c3ncccn3)CC2)o1 (centres undefined)	2%	36	4%	0%	i	0%
CCC(C)c1ccc(NC(=S)NC2CCN(Cc3ccccc3)CC2)cc1 (centres undefined)	?	-98*	10µM*	11µM*	?	?
CCOc1ccccc1NC(=O)CSC1=Nc2ccccc2C2=NC(CC(=O)NC3CCCCC3)C(=O)N12 (centres undefined)	-22%[46.1 µM]	-33	-3%	7%[46.1 µM]	-4%	-15%
CC(C)NC(=O)N(C)C[C@H]1Oc2c(NC(=O)Cc3ccccc3)cccc2C(=O)N([C@H](C)CO)C[C@@H]1C	.	4	-16%	.	i	73%
SMILES	Lassa entry inh	HCMV inh	VACV Venus inh	Marburg entry inh	VACV mCherry inh	FMDV antiviral
COC(=O)C(C(C)=O)[C@@H](NC(=O)NCc1ccccc1)c1ccccc1 (some centres undefined)	.	.	.	25%[14.2 µM]	.	.
COc1ccccc1-n1cc(CN2CCOc3ccc(CN4C[C@@H](C)O[C@@H](C)C4)cc3C2)cn1	.	.	1%	.	-12%	-22%
CN(C)c1nc(-c2ccccn2)nnc1-c1ccccc1	?	-103*	?	?	8.9µM*	-2%
Cc1cc(C)n(-c2cc(N3CCN(C(=O)c4cccc(Br)c4)CC3)ccc2[N+](=O)[O-])n1	-17%	-27	?	?	-16%	14µM*
O=C(NCC(c1ccc(F)cc1)N1CCOCC1)c1ccc([N+](=O)[O-])o1 (centres undefined)	-14%	-87*	-26%	?	-22%	-11%
COc1ccccc1-c1cc(NC=O)c2ncc(-c3cccc(C(C)=O)c3)n2c1	.	59	?	.	7.9µM*	-27%
